TDP1 cell noCPT = qHTS for Inhibitors of human tyrosyl-DNA phosphodiesterase 1 (TDP1): qHTS in cells in absence of CPT. DT40 Tdp1-/- hTDP1 cells, no CPT, ATP luminescence, 48 h. Potency, µM (highest dose often 46.2 µM), inactives show top-dose activity change, negative = growth inhibition, usual class: inhibitors. actives 15% (n = 420,000). AID 686978, 2013; note: potency is the fitted concentration of half-maximal effect; nearly all actives have a fitted effect of over 55% in size
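Readout: luminescence from CellTiter-Glo after 30 min in the dark at RT. Cells: DT40 Tdp1-/- with stable hTDP1, 400/well. Exposure: compounds alone, ≥48 hr, 37 °C.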
DT40 TDP1 CPT = growth inhibition of DT40 Tdp1-/-;hTDP1 cells with camptothecin (screen for TDP1 inhibitors); Potency, µM (doses to about 46.2 µM), without a hit: at the highest dose activity change, negative = growth inhibition, usual class: inhibitors; chicken DT40 Tdp1-/-;hTDP1 cells + 20 nM CPT, ATP luminescence, 48 h; actives 12% (n = 420,000); note: potency is the fitted concentration of half-maximal effect; nearly all actives have a fitted effect of over 55% in size
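Cell growth measured by CellTiter-Glo luminescence after a minimum 48 h, 37 C compound exposure with 20 nM CPT in Tdp1-knockout DT40 cells stably expressing hTDP1, seeded 400/well; qHTS titration format.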
HT1080NT lethal = kills 2HG-producing HT-1080-NT fibrosarcoma cells | HT-1080-NT fibrosarcoma viability, CellTiter-Glo ATP luminescence, 48 h | Potency, µM (titrated, usually from 46.1 µM), inactives show at the highest dose activity, negative = less viability, usual class: cytotoxic | actives 1.6% (n = 360,000);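 note: NT is the 2HG producing partner of a matched IDH1 knockdown line; potency is the fitted concentration of half-maximal effect; 0% = DMSO-treated cells and -100% = media-only wells without cells; nearly all actives have a fitted effect of over 55% in size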
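Compounds were tested in concentration-response format on HT-1080-NT cells for 48 hours at 37 degrees C. Cell viability came from CellTiter-Glo luminescence; curves were classified by r2, response magnitude and activity.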
IL1B secr inh = blocks inflammasome-driven IL-1 beta release; THP-1 LPS/ATP IL-1B secretion, AlphaLISA, 16 h; stronger effect = lower value; AID 743279; actives 4.7% (n = 360,000); activity change, % at 57.5 µM; in the data active = activity change below about -50%; inconclusive = mostly about -30% to -49%
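Secreted IL-1B measured by AlphaLISA bead assay after 16 h compound exposure of THP-1 cells; compounds (final up to 57.5 uM) added 1 h before LPS (250 ng/mL) and ATP (1.25 mM) stimulation; lower signal means less secretion.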
HT1080 IDH1KD tx = toxicity to HT-1080 IDH1 knockdown cells (counter line). HT-1080 IDH1 knockdown viability, ATP luminescence, 48 h. Potency, µM (doses to about 46.1 µM), inactives show at the highest dose activity, negative = toxicity, hits mostly cytotoxic. actives 2% (n = 360,000);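 note: potency is the fitted concentration of half-maximal effect; 0% = DMSO wells and -100% = cell-free medium wells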
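Knockdown cells (IDH1KD HT-1080) received compounds 2 h after plating at 750 cells/well and were kept 48 h at 37 °C in 5% FBS RPMI. A CellTiter-Glo luminescence read gave % activity for curve fitting.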
* = called active by the depositor; ? = inconclusive; / = no result given; [ ] = dose if it differs, or a comment. An excerpt weighted towards active compounds, which were near 19% of everything screened. Unless noted, calls come from the whole dose curve; as a rule, active = well fitted curve in the direction sought with a large enough effect; inconclusive = small, poorly fitted or top-dose-only effect, or another doubt; inactive = no such curve, though single readings can be large; an effect the other way counts as inactive or inconclusive. Unless noted, % is set by controls: 0 for no effect and ±100 for the full control effect.

SMILES	TDP1 cell noCPT	DT40 TDP1 CPT	HT1080NT lethal	IL1B secr inh	HT1080 IDH1KD tx
O=C(NC(c1ccc(Cl)cc1)c1ccsc1)C1CCN(CCOc2ccc(Cl)cc2)CC1 (stereo unspecified)	?	?	?	-68*	?
Nc1nccc(-c2nn(-c3ccc(Cl)cc3)ccc2=O)n1	-15%	-11%	6%	3	1%
COc1ccc(OCc2nn3c(-c4cccc(OC)c4)nnc3s2)cc1	-21%	-10%	0%	-1	-3%
CCSc1nnc(NC(=O)c2nc(S(=O)(=O)Cc3ccc(F)cc3)ncc2Cl)s1	10µM*	13µM*	?	-103*	?
COc1ccc(-c2cc(C(=O)Nc3ccc(C)cc3)no2)cc1	-2%	?	4%	-13	23%
COc1cc(/C=C/C(=O)OCC(=O)Nc2nnc(-c3ccccc3)o2)cc(OC)c1OC	-5%	4%	2%	-7	-7%
Cc1ccc(NC(=O)CSCC(=O)NNC(=O)c2ccoc2C)cc1	-8%	-1%	5%	0	12%
CN(C(=O)COC(=O)CSc1ccc([N+](=O)[O-])cc1)c1ccccc1	29µM*	23µM*	-4%	0	-4%
O=C(CSc1nnc(-c2c[nH]c3ccccc23)o1)N1c2ccccc2CCc2ccccc21	16µM*	16µM*	?	-68*	2%[9.24 µM]
CCCN1C(=O)/C(=C/c2nc3ccccc3c(=O)[nH]2)c2cc(C)ccc21	8.2µM*	21µM*	-12%	13	-7%
CCOC(=O)c1ccccc1NC(=O)CCOc1ccccc1	-20%	-6%	/	/	/
Cc1cccc(NC(=O)CCCCC(=O)Nc2cccc(C)c2)c1	-13%	17%	3%	9	0%
Clc1ccc2nc[nH]c2c1	-18%	-18%	/	/	/
CN1CCc2nc(NC(=O)c3cccc(OC(F)F)c3)sc2C1	-5%	-3%	-9%	-26	-2%
COCCn1cnnc1SCC(=O)Nc1sccc1C(N)=O	-18%	3%	0%	14	6%
CC(C)(C)NCC(O)CSc1nc(-c2ccc(C(N)=O)s2)cs1 (stereo unspecified)	-29%	12%	/	/	/
COc1ccc(-n2c(C)cc(C(=O)COC(=O)Cc3n[nH]c(=O)c4ccccc34)c2C)cc1	9.2µM*	12µM*	?	-7	?
COc1cc2c(cc1OC)CN(C(=O)CCOc1ccccc1)CC2	18µM*	?	-15%	22	-20%
COc1ccc(C(C[N+](=O)[O-])c2c(C)cc3ccccn23)cc1 (stereo unspecified)	18µM*	10µM*	?	-7	?
CCOc1ccc2nc(N3CCC(C(=O)N4CCN(C5CCCCC5)CC4)CC3)sc2c1	?	8.2µM*	-1%	-1	2%
COc1ccc(/C=C2\SC(=S)N(CCCC(=O)N3CCN(C)CC3)C2=O)cc1OC	-10%	-25%	3%	15	0%
COc1ccc(C)cc1S(=O)(=O)N(C)CC(=O)NCc1ccncc1	-14%	-2%	1%	-5	-1%
O=C(Nc1ccc(F)cc1F)NC1CCN(Cc2c(F)cccc2Cl)CC1	21µM*	?	-1%	/	?
CCCCS(=O)(=O)c1sc2nc3c(cc2c1N)CCCC3	23µM*	12µM*	-21%	-15	-16%
COC(=O)c1ccc(NC(=O)CNCc2ccncc2)cc1	?	?	10%	6	17%
SMILES	TDP1 cell noCPT	DT40 TDP1 CPT	HT1080NT lethal	IL1B secr inh	HT1080 IDH1KD tx
CCOc1ccc(NC(=O)CN(C)C(=O)c2cc(-c3ccncc3)nc3ccccc23)cc1OCC	16µM*	?	-12%	-11	1%
CCOC(=O)N1CCC(n2c(SCC(=O)N3CCC(C)CC3)nc3ccccc3c2=O)CC1	?	16µM*	-5%	?	-18%
Cc1cnc(C)c(-c2ccc(F)c3c2OC(CNC(=O)Cc2c(C)[nH]c4ccccc24)C3)n1 (stereo unspecified)	-30%	-4%	/	/	/
CCn1nc2cc(C(=O)NCc3cc(C(F)(F)F)cc(C(F)(F)F)c3)ccc2c1OC	-4%	-19%	?	-57*	?
COc1ccc(C(C)(C)C)cc1NC(=O)COc1ccc(-c2nnco2)cc1	?	?	-7%	-50*	-8%
OC1(c2cccnc2)CCN(Cc2ccc3c(c2)CN(Cc2cccc(F)c2F)CCO3)CC1	?	0%[9.04 µM]	/	/	/
O=C(CN1CCN(S(=O)(=O)c2ccc(Cl)cc2)CC1)Nc1ccc2c(c1)OCCO2	15µM*	?	-7%	-5	-6%
CCCN1CCN(CCCNC(=O)c2cc3c(=O)[nH]c4ccc(C)cc4c3s2)CC1	16µM*	?	21µM*	/	26µM*
O=c1oc2cccnc2n1CCS(=O)(=O)c1ccc(F)cc1	-18%	-4%	-11%	-66*	-3%
COc1ccc2c(C)cc(SCC(=O)Nc3nsc(-c4ccc(C)cc4)n3)nc2c1	-28%	-9%	5%	1	6%
O=C(CSc1nnc(COc2ccccc2)o1)N1CCOCC1	-17%	-11%	13%	0	11%
O=C(Nc1cc(C(F)(F)F)ccc1N1CCOCC1)C1Cc2ccccc2CN1C(=O)c1ccco1 (stereo unspecified)	?	16µM*	-8%	27	-9%
CC(C)C(=O)Nc1ccc2c(c1)C(=O)N(CCC(=O)O)C2=O	29µM*	-10%	0%	3	-3%
Cc1ccc(S(=O)(=O)N(C)CC(=O)Nc2cc(C)ccn2)cc1	-19%	-2%	-1%	40	-1%
CCOC(=O)c1sc(NC(=O)CC)c(C#N)c1C	-1%	12%	22%	-20	8%
COc1cccc2c1C(=O)c1c(O)c3c(c(O)c1C2=O)C[C@@](O)(C(=O)CO)C[C@@H]3OC1CC(N)C(O)C(C)O1 (stereo partly specified)	0.26µM*	0.29µM*	?	-105*	4.6µM*

Compound activity from PubChem BioAssay.
